# Source: PubChem BioAssay (NCI)
# This is part of a sample that, as a whole, favours compounds with a hit. Of some 79,000 tested, about 15% had one in any assay. Unmarked numbers belong to inactive results. Active and inactive are the calls of the source. Cut-off read from the data, not from the text of the source: active = growth inhibition above about 70%; inactive = the rest.
# What was measured:
# [1] = NCI Yeast Anticancer Drug Screen. Data for the rad52 strain (AID 147);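 note: 0% = growth of vehicle-treated control cultures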; settings: S. cerevisiae rad52 mutant growth inhibition, hits give high values
# Method in brief: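 Compounds are applied to a genetically defined yeast strain lacking normal DNA damage repair, and inhibition of growth is expressed relative to cultures given vehicle only.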
# [2] = NCI Yeast Anticancer Drug Screen. Data for the wt1 strain (AID 149);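 note: 0% = growth of vehicle-treated wt1 cultures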; settings: S. cerevisiae wt1 strain (SPY 50644) growth inhibition, hits give high values
# Method in brief: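 Vehicle-normalised growth inhibition; strain wt1; compound exposure.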
# [3] = NCI Yeast Anticancer Drug Screen. Data for the rad50EPP+ strain (AID 151);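 note: 0% = growth of vehicle-treated control cultures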; settings: S. cerevisiae rad50 mutant strain, hits give high values
# Method in brief: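 Compounds were applied to the rad50EPP+ yeast strain, which bears a defined DNA repair alteration, and growth inhibition was determined relative to vehicle-treated cultures.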
# [4] = NCI Yeast Anticancer Drug Screen. Data for the mgt1 strain (AID 153); settings: S. cerevisiae mgt1 mutant growth inhibition, hits give high values
# Method in brief: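 Strain: mgt1 yeast, one of a set carrying defined DNA damage repair or cell cycle control alterations. Compound-treated growth compared with vehicle.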
# [5] = NCI Yeast Anticancer Drug Screen. Data for the rad50 strain (AID 155);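 note: 0% = growth of vehicle-only cultures of the same strain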; settings: S. cerevisiae rad50 strain growth inhibition, hits give high values
# Method in brief: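 A DNA repair-deficient yeast mutant serves as the test organism; compound-induced growth inhibition is calculated against vehicle-treated cells.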
# [6] = NCI Yeast Anticancer Drug Screen. Data for the mec2-1 strain (AID 157); settings: S. cerevisiae mec2-1 strain, hits give high values
# Method in brief: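 Strain: mec2-1 (DNA repair/cell cycle alteration). Compound exposure, then growth measured; inhibition expressed relative to vehicle.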
# [7] = NCI Yeast Anticancer Drug Screen. Data for the rad14 strain (AID 159);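 note: 0% = growth of vehicle-treated control cultures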; settings: S. cerevisiae rad14 strain growth inhibition, hits give high values
# Method in brief: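 Vehicle-treated cultures served as the baseline for growth inhibition of a DNA repair-mutant yeast strain exposed to each compound.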
# [8] = NCI Yeast Anticancer Drug Screen. Data for the sgs1 mgt1 strain (AID 161);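 note: 0% = growth of cultures given vehicle only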; settings: S. cerevisiae sgs1 mgt1 strain, hits give high values
# Method in brief: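 Test agents were incubated with a DNA-repair-mutant yeast strain. Growth was then read and compared against vehicle-treated controls.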
# [9] = NCI Yeast Anticancer Drug Screen. Data for the CLN2oe strain (AID 163);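 note: 0% = growth of vehicle-only control cultures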; settings: S. cerevisiae CLN2oe strain, hits give high values
# Method in brief: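 Growth of a genetically modified yeast strain is measured after compound exposure and compared with cultures given vehicle alone.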
# [10] = NCI Yeast Anticancer Drug Screen. Data for the cln2 rad14 strain (AID 165);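 note: 0% = growth equal to vehicle treated cultures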; settings: S. cerevisiae cln2 rad14 strain, hits give high values
# Method in brief: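 Compounds are applied to the cln2 rad14 yeast strain, and growth is then compared with that of vehicle-treated cultures to give inhibition.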
# [11] = NCI Yeast Anticancer Drug Screen. Data for the bub3 strain (AID 167); settings: S. cerevisiae bub3 mutant strain, hits give high values
# Method in brief: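 Inhibition values come from growth of compound-treated mutant yeast normalised to vehicle-treated controls.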
# [12] = NCI Yeast Anticancer Drug Screen. Data for the wt2 strain (AID 169);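 note: 0% = growth of vehicle-treated yeast cultures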; settings: S. cerevisiae wt2 strain growth inhibition, hits give high values
# Method in brief: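 This strain belongs to a panel of yeast strains with defined genetic alterations in DNA damage repair or cell cycle control. Compounds are applied, and growth inhibition is measured against vehicle-treated cultures.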
# [13] = NCI Yeast Anticancer Drug Screen. Data for the mlh1 strain (AID 171);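 note: 0% = growth of vehicle-treated control cultures of the same strain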; settings: S. cerevisiae mlh1 strain growth inhibition, hits give high values
# Method in brief: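 Growth of the mutant yeast strain after compound exposure, expressed as inhibition relative to vehicle-only controls.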
# [14] = NCI Yeast Anticancer Drug Screen. Data for the sgs1 strain (AID 173);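 note: 0% = growth of vehicle-only control cultures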; settings: S. cerevisiae sgs1 mutant, hits give high values
# Method in brief: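 Growth of a yeast strain bearing a defined genetic alteration is measured after compound treatment. Inhibition is expressed relative to vehicle-only controls.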
# [15] = NCI Yeast Anticancer Drug Screen. Data for the mlh1 rad18 strain (AID 175); settings: S. cerevisiae mlh1 rad18 strain growth inhibition, hits give high values
# Method in brief: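 Read-out is yeast growth inhibition, calculated against vehicle-only controls. The compound was applied to a strain engineered with DNA damage repair alterations.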
# [16] = NCI Yeast Anticancer Drug Screen. Data for the rad18 strain (AID 177); settings: S. cerevisiae rad18 mutant growth inhibition, hits give high values
# Method in brief: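 Growth of the mutant yeast strain after compound exposure, normalised to vehicle-only cultures.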
# [17] = at 5.0 µM (retest, dose inferred, filed as 0.5)
# [18] = at 50.0 µM (retest, dose inferred, filed as 5.0)
compound,measurement,setting,value
C[C@H](CCC1=NC(C)(C)CO1)C1CCC2[C@@H]3C(O)C[C@@H]4CC(O)CC[C@]4(C)C3CC[C@@]21C (stereo partly drawn),growth inhibition,[1]; at 1.2 µM,-3%
same,growth inhibition,[1]; at 3.7 µM,-5%
same,growth inhibition,[1]; at 11.0 µM,-9%
same,growth inhibition,[1]; at 33.0 µM,70% (active)
same,growth inhibition,[1]; at 100.0 µM,99% (active)
same,growth inhibition,[2]; at 1.2 µM,-3%
same,growth inhibition,[2]; at 3.7 µM,-5%
same,growth inhibition,[2]; at 11.0 µM,-11%
same,growth inhibition,[2]; at 33.0 µM,37%
same,growth inhibition,[2]; at 100.0 µM,99% (active)
same,growth inhibition,[3]; at 1.2 µM,-4%
same,growth inhibition,[3]; at 3.7 µM,-3%
same,growth inhibition,[3]; at 11.0 µM,-3%
same,growth inhibition,[3]; at 33.0 µM,-4%
same,growth inhibition,[3]; at 100.0 µM,25%
same,growth inhibition,[4]; at 1.2 µM,-7%
same,growth inhibition,[4]; at 3.7 µM,-8%
same,growth inhibition,[4]; at 11.0 µM,-9%
same,growth inhibition,[4]; at 33.0 µM,71% (active)
same,growth inhibition,[4]; at 100.0 µM,100% (active)
same,growth inhibition,[5]; at 1.2 µM,-3%
same,growth inhibition,[5]; at 3.7 µM,-4%
same,growth inhibition,[5]; [17],1%
same,growth inhibition,[5]; at 11.0 µM,-8%
same,growth inhibition,[5]; at 33.0 µM,76% (active)
same,growth inhibition,[5]; [18],95% (active)
same,growth inhibition,[5]; at 50.0 µM,99.4% (active)
same,growth inhibition,[5]; at 100.0 µM,99% (active)
same,growth inhibition,[6]; at 1.2 µM,-5%
same,growth inhibition,[6]; at 3.7 µM,-3%
same,growth inhibition,[6]; [17],-2%
same,growth inhibition,[6]; at 11.0 µM,-6%
same,growth inhibition,[6]; at 33.0 µM,84% (active)
same,growth inhibition,[6]; [18],98% (active)
same,growth inhibition,[6]; at 50.0 µM,99.8% (active)
same,growth inhibition,[6]; at 100.0 µM,100% (active)
same,growth inhibition,[7]; at 1.2 µM,-4%
same,growth inhibition,[7]; at 3.7 µM,-4%
same,growth inhibition,[7]; at 11.0 µM,1%
same,growth inhibition,[7]; at 33.0 µM,99% (active)
same,growth inhibition,[7]; at 100.0 µM,100% (active)
same,growth inhibition,[8]; [17],3%
same,growth inhibition,[8]; [18],98% (active)
same,growth inhibition,[8]; at 50.0 µM,99.7% (active)
same,growth inhibition,[9]; at 1.2 µM,-6%
same,growth inhibition,[9]; at 3.7 µM,-12%
same,growth inhibition,[9]; at 11.0 µM,-11%
same,growth inhibition,[9]; at 33.0 µM,62%
same,growth inhibition,[9]; at 100.0 µM,99% (active)
same,growth inhibition,[10]; [17],1%
same,growth inhibition,[10]; [18],96% (active)
same,growth inhibition,[10]; at 50.0 µM,97.9% (active)
same,growth inhibition,[11]; at 1.2 µM,-3%
same,growth inhibition,[11]; at 3.7 µM,-2%
same,growth inhibition,[11]; [17],0%
same,growth inhibition,[11]; at 11.0 µM,-10%
same,growth inhibition,[11]; at 33.0 µM,79% (active)
same,growth inhibition,[11]; [18],98% (active)
same,growth inhibition,[11]; at 50.0 µM,98.5% (active)
same,growth inhibition,[11]; at 100.0 µM,99% (active)
same,growth inhibition,[12]; at 1.2 µM,-4%
same,growth inhibition,[12]; at 3.7 µM,-7%
same,growth inhibition,[12]; at 11.0 µM,-12%
same,growth inhibition,[12]; at 33.0 µM,95% (active)
same,growth inhibition,[12]; at 100.0 µM,100% (active)
same,growth inhibition,[13]; at 1.2 µM,-3%
same,growth inhibition,[13]; at 3.7 µM,-6%
same,growth inhibition,[13]; at 11.0 µM,-6%
same,growth inhibition,[13]; at 33.0 µM,87% (active)
same,growth inhibition,[13]; at 100.0 µM,100% (active)
same,growth inhibition,[14]; at 1.2 µM,-3%
same,growth inhibition,[14]; at 3.7 µM,-4%
same,growth inhibition,[14]; at 11.0 µM,-6%
same,growth inhibition,[14]; at 33.0 µM,90% (active)
same,growth inhibition,[14]; at 100.0 µM,100% (active)
same,growth inhibition,[15]; [17],-7%
same,growth inhibition,[15]; [18],98% (active)
same,growth inhibition,[15]; at 50.0 µM,99.4% (active)
same,growth inhibition,[16]; at 1.2 µM,-5%
same,growth inhibition,[16]; at 3.7 µM,-6%
same,growth inhibition,[16]; at 11.0 µM,-6%
same,growth inhibition,[16]; at 33.0 µM,96% (active)
same,growth inhibition,[16]; at 100.0 µM,99% (active)
